Source: PubChem
Shown are actives, neighbours in structure and some others; about 3.4% of the full set was active somewhere.
HSF1 inhib = HSF1 inhibition; NIH3T3-HGL HSE-luciferase, MG132-induced, luminescence 8 h; active compounds read low; activity change, negative = inhibition, % at 7.5 µM (by protocol); hit rate 0.77% among 300,000; AID 2098;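 active = more than half of replicate wells show activity change below -50%, luminescence cut by over half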;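 also: luciferase reports HSF-1 transcriptional activity via heat shock element; 0% = median of DMSO wells and -100% = zero luminescence signal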
HSP90 inh = inhibitors of HSP90 luciferase refolding in rabbit reticulocyte lysate. AID 1789. hit rate 0.91% among 290,000. luciferase refolding luminescence, 3 h. inhibition, % at 5.6 µM;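 active = inhibition above the screen-wide mean plus 3 SD, computed separately per campaign, cut at about 16% in these data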;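 also: 0% = DMSO wells and 100% = 60 µM geldanamycin wells; inhibitors lower the luminescence because luciferase stays unfolded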
PG9 Ab binder = binds the HIV-1 gp120 antibody PG9; TR-FRET gp120-PG9 antibody binding; inhibition, % at 6.7 µM; hit rate 0.43% among 360,000; AID 624416; in the data active = inhibition above about 8.5%
GAA850 FXN act = frataxin GAA850 promoter activation; activation, % at 6 µM; AID 540364; hit rate 0.56% among 360,000; HEK293 lucGAA850 FXN promoter luciferase reporter, 24 h; percent of 10 µM SAHA response;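 active = activation above the average of all compounds screened plus 3 SD, cutoff fixed separately per campaign, cut at about 7.5% in these data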;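 also: 0% = DMSO wells and 100% = 10 µM SAHA wells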
AI-2 QS modul = modulators of Vibrio harveyi AI-2 quorum sensing system | activity change, % at 7.5 µM | Vibrio harveyi JMH597 AI-2 luminescence/OD600 ratio, 9 h; active compounds read low; strain lacks LuxN and CqsS sensors; 0 = neutral-control median | hit rate 0.4% among 300,000; in the data active = activity change below about -75%, passing the limit was not always enough;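 also: luminescence divided by OD600 gain over 9 h not by final OD600 alone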
SMARCA2 act = SMARCA2 function activation, primary screen. activation, % at 9.1 µM. MG213 cells, MMTV-luciferase reporter, dexamethasone, overnight. hit rate 1% among 370,000; in the data active = activation above about 7.8%;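 also: 0% = vehicle wells and 100% = reference activator wells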
HSP90 inh confirm = HSP90 inhibition, confirmation assay. shares compounds with HSP90 inh. rabbit reticulocyte lysate, luciferase refolding luminescence, 3 h. inhibition, % at 5.9 µM. hit rate 64% among 2,300. AID 1846; in the data active = inhibition above about 18%;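 also: 0% = vehicle wells and 100% = reference inhibitor wells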
luciferase ctr = counter-screen for HSP90 inhibitors: inhibitors of firefly luciferase; purified native firefly luciferase, luminescence; shares compounds with HSP90 inh; inhibition, % at 5.9 µM; hit rate 48% among 2,300; AID 1847;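 active = inhibition above the mean inhibition of all tested sample wells plus 3 SD, cut at about 10% in these data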;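 also: 0% = DMSO with luciferase and 100% = wells lacking luciferase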
Target sequence (P08659 whole entry, looked up): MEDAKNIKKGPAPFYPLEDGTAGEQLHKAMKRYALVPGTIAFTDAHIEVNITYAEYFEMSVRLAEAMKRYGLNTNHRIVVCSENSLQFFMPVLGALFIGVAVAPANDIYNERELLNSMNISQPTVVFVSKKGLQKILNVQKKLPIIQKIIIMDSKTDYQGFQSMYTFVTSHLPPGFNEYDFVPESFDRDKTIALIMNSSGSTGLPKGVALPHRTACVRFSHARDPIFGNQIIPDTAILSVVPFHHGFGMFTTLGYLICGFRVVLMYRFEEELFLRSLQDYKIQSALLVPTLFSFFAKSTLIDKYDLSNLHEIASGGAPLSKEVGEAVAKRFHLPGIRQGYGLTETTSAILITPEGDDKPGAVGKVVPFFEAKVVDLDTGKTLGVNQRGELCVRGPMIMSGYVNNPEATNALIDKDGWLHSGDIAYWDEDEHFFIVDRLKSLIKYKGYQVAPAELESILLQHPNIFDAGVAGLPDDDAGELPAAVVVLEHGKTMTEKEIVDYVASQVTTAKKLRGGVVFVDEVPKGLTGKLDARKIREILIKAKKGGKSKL
* marks the source's active call; other numbers are inactive results.

How did O=S(=O)(c1cccs1)N1CCN(CC(O)COC2CCCc3ccccc32)CC1 (stereo unspecified) do in these assays?
HSF1 inhib: -4; HSP90 inh: -2; PG9 Ab binder: -2; GAA850 FXN act: 0; AI-2 QS modul: -2; SMARCA2 act: -2

Results for COCCCNC(=O)c1cccn2c(=O)c3cc4ccccc4cc3nc12 ?
HSP90 inh: 17*; PG9 Ab binder: -6; GAA850 FXN act: -3; AI-2 QS modul: 4; SMARCA2 act: 2; HSP90 inh confirm: 26*; luciferase ctr: 18*

What do the screens show for `O=C(CSC(=S)N1CCCC1)c1ccccc1`?
HSF1 inhib: 24; HSP90 inh: 19*; PG9 Ab binder: -1; GAA850 FXN act: -1; AI-2 QS modul: 15; SMARCA2 act: 3; HSP90 inh confirm: 43*; luciferase ctr: 44*

What do the screens show for `O=C(c1ccccc1)n1ccc2ccc(-c3ccc4ccn(Cc5ccccc5)c4c3)cc21`?
SMARCA2 act: -3

Results for O=C(O)c1ccc(N/N=C/C2=C(N3CCOCC3)C(=C\c3ccccc3)/CC2)cc1 ?
HSF1 inhib: -60*; HSP90 inh: 18*; PG9 Ab binder: -3; GAA850 FXN act: 2; AI-2 QS modul: 56; SMARCA2 act: 2; HSP90 inh confirm: 3; luciferase ctr: 2

What do the screens show for `Cc1nc(C)n(CCNC(=O)c2ccco2)n1`?
HSF1 inhib: 1; HSP90 inh: 36*; PG9 Ab binder: 0; GAA850 FXN act: 2; AI-2 QS modul: 4; SMARCA2 act: 0; HSP90 inh confirm: 5; luciferase ctr: 2

What do the screens show for `O=C(Cc1c[nH]c2ccccc12)Nc1ccc(Nc2cccnc2)c(Br)c1`?
PG9 Ab binder: 2; SMARCA2 act: -5

Results for Cc1cc(Cl)ccc1OCC(=O)N(Cc1cccs1)C1CCS(=O)(=O)C1 (stereo unspecified) ?
HSF1 inhib: 16; HSP90 inh: 23*; PG9 Ab binder: 0; GAA850 FXN act: 2; AI-2 QS modul: 17; SMARCA2 act: 0; HSP90 inh confirm: 2; luciferase ctr: -4

How did CC(C)(C)c1ccc(-c2cc(-c3ccccc3O)[nH]n2)cc1 do in these assays?
HSF1 inhib: -72*; HSP90 inh: 52*; PG9 Ab binder: -1; GAA850 FXN act: -6; AI-2 QS modul: 57; SMARCA2 act: -5; HSP90 inh confirm: 60*; luciferase ctr: 59*

Results for O=C(O)c1cccc(-n2c(O)c(C=C3N=c4ccccc4=N3)sc2=S)c1 ?
HSF1 inhib: -26; HSP90 inh: 47*; PG9 Ab binder: -2; GAA850 FXN act: 1; AI-2 QS modul: -2; SMARCA2 act: 1; HSP90 inh confirm: 66*; luciferase ctr: -2

What do the screens show for `Cc1cccc(Cn2cc(COC(=O)N(C)Cc3ccccc3)nn2)c1`?
SMARCA2 act: -4

Results for Cc1cnc(NC(=O)COc2ccc3c(c2)CCC3)s1 ?
HSF1 inhib: 26; HSP90 inh: 18*; PG9 Ab binder: 0; GAA850 FXN act: 4; AI-2 QS modul: 7; SMARCA2 act: 4; HSP90 inh confirm: 32*; luciferase ctr: 23*

What do the screens show for `CCCCOC(=O)Nc1ccc(C(N)=O)cc1`?
HSF1 inhib: 6; HSP90 inh: 2; PG9 Ab binder: 0; GAA850 FXN act: 3; AI-2 QS modul: -51; SMARCA2 act: 4

What do the screens show for `Cc1ccc(NCC(=O)c2ccc(C)cc2)cc1`?
HSF1 inhib: 10; HSP90 inh: 22*; PG9 Ab binder: 0; GAA850 FXN act: 3; AI-2 QS modul: -13; SMARCA2 act: 4; HSP90 inh confirm: 5; luciferase ctr: -12

What do the screens show for `O=C(O)c1ccc(C(=O)Nc2ccc(F)cc2)cc1`?
PG9 Ab binder: -1; GAA850 FXN act: 1; SMARCA2 act: 2

What do the screens show for `Cc1ccc(/C(N)=N/OC(=O)c2ccc(C)cc2Cl)cc1`?
HSF1 inhib: -63*; HSP90 inh: 28*; PG9 Ab binder: -1; GAA850 FXN act: -7; AI-2 QS modul: 5; SMARCA2 act: 3; HSP90 inh confirm: 60*; luciferase ctr: 56*

What do the screens show for `COc1ccccc1-c1c(C#N)c(SCC(=O)N2CCCC2)nc(C)c1C(N)=O`?
HSF1 inhib: 0; HSP90 inh: 0; AI-2 QS modul: 50

What do the screens show for `CCc1ccc2nc(N(CCN(C)C)C(=O)c3ccc4ncsc4c3)sc2c1`?
HSF1 inhib: 5; HSP90 inh: 28*; PG9 Ab binder: 0; GAA850 FXN act: 5; AI-2 QS modul: 26; SMARCA2 act: 2; HSP90 inh confirm: 23*; luciferase ctr: 19*

How did O=C(c1ccc(N2CCOCC2)cc1)c1cccs1 do in these assays?
HSF1 inhib: 14; HSP90 inh: 18*; PG9 Ab binder: 0; GAA850 FXN act: 0; AI-2 QS modul: 19; SMARCA2 act: 4; HSP90 inh confirm: 42*; luciferase ctr: 21*

Results for O=[N+]([O-])c1ccc(CSc2nnc(-c3cccc(Cl)c3)n2Cc2ccco2)cc1 ?
SMARCA2 act: -7

How did COC(=O)c1c(NC(=O)C2CCCCC2C(=O)O)sc2c1CCCCC2 (stereo unspecified) do in these assays?
HSF1 inhib: 0; HSP90 inh: -1; PG9 Ab binder: 5; GAA850 FXN act: 2; AI-2 QS modul: 24; SMARCA2 act: 4

How did CC(C)c1ccc(-n2cccc2/C=C2/C(=N)N3C=CSC3=NC2=O)cc1 do in these assays?
HSF1 inhib: -8; HSP90 inh: 32*; PG9 Ab binder: 1; GAA850 FXN act: 1; AI-2 QS modul: 12; SMARCA2 act: -2; HSP90 inh confirm: 22*; luciferase ctr: 3

How did CC1CCCCN1C(=O)COC(=O)CNC(=O)c1sc2ccccc2c1Cl (stereo unspecified) do in these assays?
HSF1 inhib: 2; PG9 Ab binder: 3; GAA850 FXN act: -1; AI-2 QS modul: 6; SMARCA2 act: -2

What do the screens show for `Nc1[nH]c(C(=O)c2ccc(Br)cc2)c(-c2ccccc2Cl)c1C(=O)NCCc1c[nH]c2ccccc12`?
PG9 Ab binder: 0; SMARCA2 act: -5

How did COC[C@@H](O)[C@H]1OCc2cccc(OC)c2[C@@H]1/C=C/c1ccccc1 do in these assays?
SMARCA2 act: -3

What do the screens show for `Cc1ccc(C(=O)n2c3ccccc3c3ccccc32)cc1`?
HSF1 inhib: 1; HSP90 inh: 17*; PG9 Ab binder: 0; GAA850 FXN act: -4; AI-2 QS modul: 4; SMARCA2 act: 0; HSP90 inh confirm: -1; luciferase ctr: -20
